BLM inh-1 = inhibitors of human Bloom syndrome helicase BLM. Potency, µM (top dose mostly 56.1 µM), without a hit: at the highest dose activity change, negative = inhibition, actives largely listed as inhibitors. AID 2528. 350,000 compounds, 0.2% hits. recombinant BLM DNA unwinding, fluorescence dequenching;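 note: plate controls were vehicle for no effect and no enzyme for full effect; nearly all actives have a fitted effect of over 35% in size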
GCN5L2 inh = GCN5L2 (KAT2A) acetyltransferase inhibition. 390,000 compounds, 0.21% hits. Potency, µM (top dose mostly 58.9 µM), without a hit: top-dose activity change, negative = inhibition, usual class: inhibitors. AID 504327. Q92830. GCN5L2 HAT assay, ThioGlo1 CoA-SH fluorescence; note: % is set by controls: 0 for no effect and ±100 for the full control effect
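Compounds, pin-transferred from DMSO stocks, meet 20nM GCN5L2 for 15 min before the reaction begins with H3(1-25) peptide (75uM) and acetyl-CoA (70uM). Thiol-reactive ThioGlo1 reports CoA release over 20 min at room temperature.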
RECQ1 helicase = inhibitors of human RECQ1 DNA helicase; P46063; RECQ1 DNA unwinding, red fluorescence kinetic read; Potency, µM (doses to about 57.3 µM), inactives show at the top dose activity, negative = inhibition, most hits filed as inhibitors; 240,000 compounds, 0.54% hits;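 note: plate controls were vehicle for no effect and no enzyme for full effect; nearly all actives have a fitted effect of over 30% in size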
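50 nM RECQ1T1 preincubated 15 min with compound in Tris pH 8.0 buffer with MgCl2, DTT, Tween-20 and 2.5 ug/ml poly(dI-dC); started with 200 nM TAMRA/BHQ-2 forked duplex and 2 mM ATP. Unwinding read as fluorescence (525/598 nm), two reads 2 h apart.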
APE1 inh-1 = blocks human APE1 abasic DNA cleavage. P27695. recombinant APE1, TAMRA/BHQ-2 abasic DNA cleavage fluorescence. Potency, µM (titrated, usually from 65.8 µM), inactives show top-dose activity change, negative = inhibition, actives largely listed as inhibitors. 350,000 compounds, 0.35% hits. AID 2517;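 note: plate controls were vehicle for no effect and reference inhibitor for full effect; nearly all actives have a fitted effect of over 55% in size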
Target sequence (P27695 whole entry, looked up): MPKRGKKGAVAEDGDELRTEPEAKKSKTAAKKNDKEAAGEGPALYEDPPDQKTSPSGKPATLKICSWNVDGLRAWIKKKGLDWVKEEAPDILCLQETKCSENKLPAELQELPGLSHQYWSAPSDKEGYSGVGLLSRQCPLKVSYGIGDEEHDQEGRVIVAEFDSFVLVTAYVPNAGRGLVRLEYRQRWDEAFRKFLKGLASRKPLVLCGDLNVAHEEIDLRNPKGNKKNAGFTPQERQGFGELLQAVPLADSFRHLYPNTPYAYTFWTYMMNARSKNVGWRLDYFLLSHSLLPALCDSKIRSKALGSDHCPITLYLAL
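Kinetic fluorescence read (525 ex/598 em nm, three reads 60 s apart) of AP-site incision; signal = third minus first read. Enzyme 0.75 nM, dual-labelled THF duplex 50 nM, compound preincubation 15 min RT.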
WRN inhibitor = blocks human WRN helicase; Q14191; WRN helicase unwinding, fluorescent forked duplex, kinetic; Potency, µM (highest dose often 114 µM), without a hit: at the top dose activity change, negative = inhibition, usual class: inhibitors; 360,000 compounds, 0.46% hits; note: % is set by controls: 0 for no effect and ±100 for the full control effect; nearly all actives have a fitted effect of over 55% in size
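Screening of the MLSMR collection measured strand separation of a quenched forked DNA duplex (100 nM) by 20 nM WRN with 2 mM ATP, all final. Compounds were preincubated with enzyme 15 min at room temperature.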
ERG-DNA inh = blocks human ERG Ets domain binding to DNA; fluorescence polarization, His-ERG Ets domain / labelled DNA; Potency, µM (titrated, usually from 76.9 µM), for the others: at the top dose FP activity, negative = inhibition, usual class: inhibitors; 370,000 compounds, 0.028% hits; AID 624246; active = well fitted inhibition curve with a large enough effect in the polarisation, with a control signal flat; inconclusive = small, poorly fitted or top-dose-only effect, or effect the other way, or a change in a side signal; inactive = no such curve, though single readings can be large or run the other way; the % refers to the polarisation;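 note: polarization taken with two DNA probes labelled with fluorescein and Texas red; % of control where 0% means no effect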
Target sequence (P11308 whole entry, looked up, the tested form may be a part): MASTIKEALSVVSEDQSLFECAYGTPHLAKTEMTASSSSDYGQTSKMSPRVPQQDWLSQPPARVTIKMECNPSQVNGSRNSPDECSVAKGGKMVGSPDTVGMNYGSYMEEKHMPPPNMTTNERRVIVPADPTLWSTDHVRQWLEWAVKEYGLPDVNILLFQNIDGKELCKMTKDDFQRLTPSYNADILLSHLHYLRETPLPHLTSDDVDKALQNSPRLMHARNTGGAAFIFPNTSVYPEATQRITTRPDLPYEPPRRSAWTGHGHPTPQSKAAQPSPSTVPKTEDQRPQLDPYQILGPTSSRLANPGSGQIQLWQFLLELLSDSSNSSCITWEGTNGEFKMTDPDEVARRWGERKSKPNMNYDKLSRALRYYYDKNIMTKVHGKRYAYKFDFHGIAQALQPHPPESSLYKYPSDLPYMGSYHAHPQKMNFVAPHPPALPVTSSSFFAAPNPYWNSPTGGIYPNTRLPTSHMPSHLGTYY
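His-tagged ERG Ets domain (1 uM in the protein solution; 300mM KCl, 50mM Tris-HCl, 1mM EDTA, 1mM DTT, pH 7.5) received compound, then a probe mix of 5 nM fluorescein-DNA and 100nM Texas-615-DNA. Fluorescence polarization was read for both dyes.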
APE1 dye cs = counter-screen for APE1 inhibitors: DNA dye displacement. shares compounds with APE1 inh-1. DNA fluorescent dye displacement counterscreen, fluorescence. Potency, µM (highest dose often 28.5 µM), inactives show top-dose activity change, negative = inhibition, actives largely listed as inhibitors. 480 compounds, 7% hits. AID 2564;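 note: loss of thiazole orange fluorescence as the dye is displaced from duplex DNA; 0% = ThO with dsDNA and no compound and -100% = ThO without dsDNA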
Endo IV inh = Endo IV (E. coli) inhibition counter-screen. shares compounds with APE1 inh-1. E. coli Endo IV, fluorogenic AP-site DNA cleavage. Potency, µM (top dose mostly 27.1 µM), for the others: at the top dose activity change, negative = inhibition, most hits filed as inhibitors. 560 compounds, 4% hits;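 note: plate controls were uninhibited enzyme wells for no effect and no enzyme buffer wells for full effect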
APE1 inh-2 = confirmation of inhibitors of human APE1 endonuclease; shares compounds with APE1 inh-1; purified APE1, fluorogenic abasic-site DNA cleavage; Potency, µM (top dose mostly 57.1 µM), inactives show at the highest dose activity change, negative = inhibition, hits mostly inhibitors; 750 compounds, 44% hits; AID 2572; note: % is set by controls: 0 for no effect and ±100 for the full control effect; nearly all actives have a fitted effect of over 30% in size
APE1 FP inh = displaces DNA from human APE1 in FP assay. shares compounds with APE1 inh-1. APE1 binding to TAMRA-labelled double-stranded DNA, fluorescence polarization displacement. Potency, µM (highest dose often 28.5 µM), inactives show top-dose activity, negative = inhibition, actives largely listed as inhibitors. 480 compounds, 7% hits. AID 2573; note: % is set by controls: 0 for no effect and ±100 for the full control effect
BLM inh-2 = confirmation of inhibitors of human Bloom syndrome helicase BLM | AID 2585 | 220 compounds, 40% hits | BLM DNA unwinding, fluorescence quenching, biochemical | shares compounds with BLM inh-1 | Potency, µM, without a hit: max response, negative = inhibition, hits mostly inhibitors;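 note: strand separation dequenches TAMRA so unwinding raises red fluorescence; series mostly up to about 69 µM; % is set by controls: 0 for no effect and ±100 for the full control effect; nearly all actives have a fitted effect of over 45% in size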
An asterisk follows results filed as active; i = inactive; ? = inconclusive; . = no result given; [ ] = dose if it differs, or a comment. Hits are enriched below; roughly 0.88% of the tested compounds scored in any of these assays. Unless noted, calls come from the whole dose curve; as a rule, active = well fitted curve in the direction sought with a large enough effect; inconclusive = small, poorly fitted or top-dose-only effect, or another doubt; inactive = no such curve, though single readings can be large; an effect the other way counts as inactive or inconclusive. Potency is the fitted concentration of half-maximal effect.

SMILES	BLM inh-1	GCN5L2 inh	RECQ1 helicase	APE1 inh-1	WRN inhibitor	ERG-DNA inh	APE1 dye cs	Endo IV inh	APE1 inh-2	APE1 FP inh	others
COc1ccc2c(c1)CC(C(=O)Nc1cccc(C)c1C)CO2 (centres undefined)	-7%	-12%	.	.	.	4%	.	.	.	.
CCn1cc(C(=O)O)c(=O)c2cc(F)c(N3CCN(S(=O)(=O)c4ccc(NC(=O)OC)cc4)CC3)cc21	-4%	-14%	3%	3%	?	-5%	.	.	-28%	.
Cc1ccc(C)c(CNC(=O)CN2C(=O)CSc3ccc(S(=O)(=O)N(C)C)cc32)c1	-4%	-4%	.	.	.	-1%	.	.	.	.
COC1OC2COC(c3ccccc3)OC2C(O)C1O (centres undefined)	0%	12%[0.501 µM]	i	-2%	.	.	.	.	.	.
COc1ccc(/C=C/C(=O)Nc2c(C(=O)O)[nH]c3ccccc23)cc1OC	-7%	3%	-4%	-5%	-4%	?	.	.	.	.
COc1cccc(/C=N/NC(=S)NC2CC3CCC2C3)c1OC (centres undefined)	-7%	4%	-5%	0.56µM*	-4%	7%	3%	-5%	-9%[24.4 µM]	?
COc1ccc(Nc2c3c(nc4ccc(NC(=O)/C=C/c5cccc(OC)c5OC)cc24)CCCC3)cc1OC	0%	-11%	.	.	.	?	.	.	.	.
CN(CC(=O)NC(=O)NCc1ccco1)Cc1nc2ccccc2c(=O)[nH]1	?	-9%	-30%	20µM*	?	-2%	?	9%	?	?
Cc1sc(NC(=O)CSc2n[nH]c(N)n2)c(C#N)c1C	.	.	.	.	-3%	11%	.	.	.	.
COc1ccc(OCc2cc(C(=O)O)c(C)o2)cc1	5%	0%	13%	25µM*	.	.	.	.	40µM*	.
O=C1CSC(=S)N1c1ccc(F)cc1	-6%	1%	.	39%	.	.	.	.	.	.
Cc1cc(C=O)c(C)n1-c1cccc(C(=O)O)c1	4%	3%	-18%	22µM*	-15%[11.6 µM]	-4%	1%	3%	16µM*	2%
CN1CCc2cc3c(c4c2[C@H]1[C@H](O)c1ccccc1-4)OCO3	83%	-1%	81%	?	13%	-8%	4.5µM*	8.9µM*	11µM*	13µM*
Nc1ccn([C@@H]2O[C@H](CO)[C@@H](O)C2O)c(=O)n1 (some centres undefined)	3%	-9%	-10%	-3%	3%	-1%	-3%[57.1 µM]	22%[57.1 µM]	-6%	7%[57.1 µM]
O=C(CSc1nnnn1-c1ccccc1)NC(=O)NCc1ccco1	-17%	-9%	-23%	28µM*	-20%[11.6 µM]	0%	?	4%	?	?
O=C(Nc1ccc2oc(-c3ccncc3)nc2c1)c1ccc(F)cc1	-18%	-23%	-5%	5%	-28%	3%	.	.	?	.
COc1ccc(CNC(=O)Nc2cc(C)cc(C)c2)cc1	-5%	-9%	1%	-45%	0%	4%	-1%	5%	-5%[24.4 µM]	3%
N#C/C(=C\c1cc(O)c(O)c(O)c1)C(N)=O	?	-18%	-23%	3.5µM*	-30%	9%	4%	160%	?	1%
O=C(N/N=C/c1ccc(OCc2ccccc2)cc1)c1ccncc1	-3%	-6%	i	3%	1%	-14%	.	.	.	.
Cc1nc2ccc3nc(NC(=O)c4ccc5c(c4)OCCO5)sc3c2s1	-9%	1%	-3%	-3%	-25%	-10%	.	.	?	.	BLM inh-2=?
Cc1c(C(=O)OCC2CCCO2)[nH]c2c1C(=O)CC(c1ccco1)C2 (centres undefined)	14µM*	?	25µM*	7.1µM*	40µM*	1%	-4%	?	4.5µM*	?	BLM inh-2=18µM*
COc1cccc(C2Nc3c(F)cc(Br)cc3C3C=CCC32)c1OC (centres undefined)	-3%	-1%	-1%	-1%	-6%	1%	.	.	.	.
Brc1ccc2nc(C3CCCCC3)c(CC3CCCCC3)n2c1	.	.	.	.	-10%	.	.	.	.	.
Cc1ccc2c(c1)C1C=CCC1C(C(=O)O)N2 (centres undefined)	14µM*	25µM*	8.9µM*	16µM*	.	.	?	0%	14µM*	-26%
Cc1ccc(NC2=C/C(=N/S(=O)(=O)c3cccs3)c3ccccc3C2=O)cc1C	-5%	0%	0%	-3%	-5%	-1%	.	.	.	.
SMILES	BLM inh-1	GCN5L2 inh	RECQ1 helicase	APE1 inh-1	WRN inhibitor	ERG-DNA inh	APE1 dye cs	Endo IV inh	APE1 inh-2	APE1 FP inh	others
O=c1c(-c2cccc(Cl)c2)nc2cncnc2n1Cc1ccc(F)cc1	-5%	-13%	i	1%	.	.	.	.	.	.
Cc1ccc(-c2nc3c(c(=O)[nH]c(=O)n3Cc3ccccc3)n2Cc2ccccc2)o1	-5%	-20%	-16%	-1%	-10%	-4%	.	.	.	.
O=C1CN=C(Nc2ccccc2)N1Cc1cccs1	-1%	-1%	-13%	1%	7%	-9%	.	.	.	.
CCOC(=O)N1CCC(N2Cc3cccc(C(=O)NCc4ccc5c(c4)OCO5)c3C2=O)CC1	-21%	-10%	-10%	?	-26%	8%	.	.	?	.
CC(C)(C)n1ncc2c(=O)n(Cc3ccc(C#N)c(F)c3)cnc21	.	.	.	-9%	.	.	.	.	.	.
CCOC(=O)NC1(NC(C)C)Oc2ccccc2O1	0%	-11%[0.501 µM]	-21%	22µM*	3%	12%	-5%	4%	?	0%
Cc1ccc(C2CC(=O)Oc3cc(O)ccc32)cc1 (centres undefined)	6%[120 µM]	1%[88.6 µM]	66%[126 µM]	-8%[120 µM]	14%	75%	.	.	.	.

Assay outcomes from PubChem BioAssay.
